Only some compounds are listed: those with a hit (about 19% of all), similar ones and a draw of the others.
IL1B secr inh = blocks inflammasome-driven IL-1 beta release | THP-1 LPS/ATP IL-1B secretion, AlphaLISA, 16 h; active compounds read low | activity change, % at 57.5 µM | 360,000 tested, 4.7% active; in the data active = activity change below about -50%; inconclusive = mostly about -30% to -49%
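THP-1 cells pretreated 1 hr with compounds (up to 57.5 uM final), then stimulated with LPS (250 ng/mL final) plus ATP (1.25 mM final); secreted IL-1B measured by AlphaLISA after 16 hr, decreased signal indicating inhibition.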
DT40 TDP1 no CPT = qHTS for Inhibitors of human tyrosyl-DNA phosphodiesterase 1 (TDP1): qHTS in cells in absence of CPT | Potency, µM (top dose mostly 46.2 µM), hits mostly inhibitors | AID 686978, 2013 | DT40 Tdp1-/- hTDP1 cells, no CPT, ATP luminescence, 48 h | 420,000 tested, 15% active; note: nearly all actives have a fitted effect of over 55% in size
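Chicken DT40 Tdp1-/- cells stably complemented with human TDP1 were seeded at 400 cells/well with DMSO in place of 20 nM camptothecin. After compound pinning, cells grew at least 48 hr at 37 °C; viability read by CellTiter-Glo luminescence.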
DT40 TDP1 CPT = growth inhibition of DT40 Tdp1-/-;hTDP1 cells with camptothecin (screen for TDP1 inhibitors). chicken DT40 Tdp1-/-;hTDP1 cells + 20 nM CPT, ATP luminescence, 48 h. Potency, µM (top dose mostly 46.2 µM), hits mostly inhibitors. 420,000 tested, 12% active. AID 686979; note: nearly all actives have a fitted effect of over 55% in size
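Chicken DT40 Tdp1-/- cells stably complemented with human TDP1 were seeded at 400 cells/well in medium containing 20 nM camptothecin, exposed to pin-transferred compounds, and grown at 37 °C for at least 48 hr. Viability was read as ATP luminescence.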
uPA generation = cell surface uPA generation inhibition | 330,000 tested, 0.31% active | cell surface uPA generation assay, qHTS | Potency, µM (highest dose often 38.3 µM), usual class: inhibitors | AID 540303; active = well fitted inhibition curve with a large enough effect; inconclusive = small, poorly fitted or top-dose-only effect; inactive = no such curve, though single readings can be large or run the other way; tested in mouse RAW 264.7 cells; note: nearly all actives have a fitted effect of over 55% in size
HT1080 IDH1KD tx = toxicity to HT-1080 IDH1 knockdown cells (counter line); Potency, µM (top dose mostly 46.1 µM), hits mostly cytotoxic; AID 686971; 360,000 tested, 2% active; HT-1080 IDH1 knockdown viability, ATP luminescence, 48 h
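Using the IDH1-knockdown HT-1080 line run in the same batch and compound series as the NT line, viability after 48 h at 37 °C was determined by CellTiter-Glo luminescence and expressed as % activity.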
HT1080-NT tox = kills 2HG-producing HT-1080-NT fibrosarcoma cells; HT-1080-NT fibrosarcoma viability, CellTiter-Glo ATP luminescence, 48 h; Potency, µM (titrated, usually from 46.1 µM), actives largely listed as cytotoxic; 360,000 tested, 1.6% active; AID 686970;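 note: NT is the 2HG producing partner of a matched IDH1 knockdown line; nearly all actives have a fitted effect of over 55% in size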
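Viability by CellTiter-Glo luminescence after 48 h compound exposure at 37C of HT-1080-NT cells (750/well, RPMI, 5% FBS). % activity scaled between DMSO wells and medium-only wells, then curve-fitted and categorized by curve class.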
Large screens that a line does not name were inactive; ! = not confirmed by another sample. Unless noted, calls come from the whole dose curve; as a rule, active = well fitted curve in the direction sought with a large enough effect; inconclusive = small, poorly fitted or top-dose-only effect, or another doubt; inactive = no such curve, though single readings can be large; an effect the other way counts as inactive or inconclusive.

C[C@@H]1C[C@H]2[C@@H]3CCC4=CC(=O)C=C[C@]4(C)[C@@]3(Cl)[C@@H](O)C[C@]2(C)[C@@]1(OC(=O)c1ccco1)C(=O)CCl	IL1B secr inh -89, DT40 TDP1 no CPT 12µM, DT40 TDP1 CPT 16µM, uPA generation inconclusive, HT1080 IDH1KD tx inconclusive, HT1080-NT tox 16µM
CC(C)CN1CCC2(CC1)CCN(S(C)(=O)=O)CC2	DT40 TDP1 CPT inconclusive (no result: IL1B secr inh, uPA generation, HT1080 IDH1KD tx, HT1080-NT tox)
Cc1ccc(/C=C2\C(=O)NC(=S)N(c3cccc(F)c3)C2=O)o1	DT40 TDP1 no CPT inconclusive, DT40 TDP1 CPT 18µM
CNC(=O)COC(=O)c1ccc(-c2nc3ccccc3s2)s1	DT40 TDP1 no CPT inconclusive
CN1C2CCC1C(COC(=O)c1ccccc1)C(O)C2 (stereo not given)	none
Cc1cccc(-c2nc3ccc(C(=O)N4CCC5(CC4)OCCO5)cc3nc2-c2cccc(C)c2)c1	IL1B secr inh -77, DT40 TDP1 no CPT inconclusive, DT40 TDP1 CPT inconclusive, HT1080 IDH1KD tx inconclusive, HT1080-NT tox inconclusive
COC(=O)C1=C(c2ccc(F)cc2F)C[C@@H]2CC[C@H]1N2C(=O)NCCOc1ccc(OC)cc1	DT40 TDP1 no CPT inconclusive, DT40 TDP1 CPT inconclusive
CC(C)CC(N)c1csc(NC(=O)Nc2ccccc2-c2ccccc2)n1 (stereo not given)	IL1B secr inh inconclusive, DT40 TDP1 no CPT 18.4µM, DT40 TDP1 CPT 23.1µM, HT1080-NT tox inconclusive (no result: uPA generation)
COC(=O)C1=C(c2cccc(C#N)c2)C[C@@H]2CC[C@H]1N2C(=O)N1CCC(C)CC1	DT40 TDP1 no CPT 23µM, DT40 TDP1 CPT 16µM
CCOc1cc2c(cc1OCC)-n1cccc1C(c1ccccc1OC)NC2 (stereo not given)	IL1B secr inh -85, DT40 TDP1 no CPT 26µM, DT40 TDP1 CPT inconclusive
CC[C@@H](C)[C@H](C(CC(=O)N1CCCC1[C@@H](OC)[C@H](C)C(=O)N[C@H](Cc1ccccc1)c1nccs1)OC)N(C)C(=O)[C@H](NC(=O)[C@@H](C(C)C)N(C)C)C(C)C (stereo not given in full)	HT1080 IDH1KD tx inconclusive, HT1080-NT tox 0.259µM
Cc1onc(-c2ccccc2Cl)c1C(=O)NCc1ccc2c(c1)cc(C)n2C	DT40 TDP1 no CPT 6.5µM, DT40 TDP1 CPT inconclusive
CCn1cc(CN2CCCC(C(=O)c3sccc3C)C2)cn1 (stereo not given)	DT40 TDP1 no CPT inconclusive
CCc1nnc(NC(=O)CSc2nccn2-c2cccc(C)c2C)s1	DT40 TDP1 no CPT 8.2µM, DT40 TDP1 CPT 16µM, uPA generation inconclusive, HT1080 IDH1KD tx inconclusive
COc1cccc(NC(=O)N2CCc3nc(Nc4ccc(C(C)C)cc4)ncc3C2)c1	DT40 TDP1 no CPT inconclusive, DT40 TDP1 CPT 26µM, HT1080-NT tox inconclusive (no result: uPA generation)
CC1=C2CCC3C4CCC(=O)[C@@]4(C)CCC3[C@]2(C)CCC1=O (stereo not given in full)	none (no result: IL1B secr inh, uPA generation, HT1080 IDH1KD tx, HT1080-NT tox)
c1ccc2c(CCN3CCCCC3)c[nH]c2c1	HT1080 IDH1KD tx inconclusive (no result: uPA generation)
N#CN	none (no result: IL1B secr inh, uPA generation, HT1080 IDH1KD tx, HT1080-NT tox)
O=C(C[N+]12CCN(CC1)CC2)NCCc1ccc(Cl)cc1Cl	IL1B secr inh inconclusive
CCc1ccc(CN2CCN(C(=O)Cc3ccccc3)CC2)cc1	DT40 TDP1 no CPT inconclusive, DT40 TDP1 CPT inconclusive
O=c1[nH]c2ccccc2n1C1CCN(C(CCc2ccccc2)c2nnnn2Cc2ccccc2)CC1 (stereo not given)	IL1B secr inh -93, DT40 TDP1 no CPT 2.6µM, DT40 TDP1 CPT 2.3µM, HT1080 IDH1KD tx 6.5µM, HT1080-NT tox 7.3µM (no result: uPA generation)
CCCCn1c(O)c(C(CC)=Nc2ccc(C(=O)O)cc2)c(=O)[nH]c1=O	none
O=C(N=Nc1c(O)[nH]c(=O)[nH]c1=O)C1COc2cc3ccccc3cc2O1 (stereo not given)	DT40 TDP1 no CPT inconclusive, DT40 TDP1 CPT 18µM
CCOc1ccc(-c2cc(C)[n+](CCN3CCOCC3)c(-c3ccc(OCC)cc3)c2)cc1	DT40 TDP1 no CPT 1.3µM, DT40 TDP1 CPT 1.5µM, HT1080 IDH1KD tx inconclusive (no result: IL1B secr inh)
C=CCN=C(SCC(=O)c1ccc(Cl)cc1)c1c(O)n(C)c(=O)n(C)c1=O	DT40 TDP1 no CPT inconclusive, DT40 TDP1 CPT inconclusive, uPA generation inconclusive, HT1080 IDH1KD tx inconclusive
CC(=NCc1cccnc1)c1c(O)n(-c2ccccc2C)c(=O)[nH]c1=O	none
COC(=O)C1=C(c2ccc(-c3ccccc3)c(F)c2)C[C@@H]2CC[C@H]1N2C(=O)N1CCC(O)CC1	IL1B secr inh inconclusive, DT40 TDP1 no CPT 9.2µM, DT40 TDP1 CPT 15µM
NC(=O)c1cn(C2OC(CO)C(O)C2O)c2ncnc(N)c12 (stereo not given)	IL1B secr inh -81!, DT40 TDP1 no CPT 0.016µM, DT40 TDP1 CPT 0.0082µM, HT1080 IDH1KD tx 0.12µM, HT1080-NT tox 0.33µM
C[C@]12CCC3C(CC[C@H]4C[C@@H](O)CC[C@]34C)C1CCC2=O (stereo not given in full)	DT40 TDP1 no CPT inconclusive, DT40 TDP1 CPT inconclusive
COC(=O)C1=C(c2ccc(F)cc2F)C[C@@H]2CC[C@H]1N2C(=O)NCc1ccc2c(c1)OCO2	DT40 TDP1 no CPT inconclusive, DT40 TDP1 CPT inconclusive
C=CCCC1(CC)C(=O)NC(=S)NC1=O	none
COc1cc(OC)c2c(c1)O[C@@H](c1ccc(OC)c(OC)c1)[C@H](O)C2	none
FC(F)OC(F)(F)C(F)Cl (stereo not given)	none (no result: IL1B secr inh, uPA generation, HT1080 IDH1KD tx, HT1080-NT tox)
O=C(c1ccc2c(c1)ncn2C1CCCCC1)N1CCC2(CC1)OCCO2	DT40 TDP1 no CPT 4.6µM, DT40 TDP1 CPT 6.5µM, HT1080 IDH1KD tx inconclusive, HT1080-NT tox inconclusive
Cc1ccc(NC(=O)c2ccc(S(=O)(=O)N(C)c3ccccc3)cc2)cc1S(=O)(=O)N1CCOCC1	DT40 TDP1 no CPT inconclusive, DT40 TDP1 CPT 23.1µM, uPA generation inconclusive
CCCCCP(=O)(O)c1ccccc1	none (no result: uPA generation)
Fc1ccc(C2=CCN(C(c3cccs3)c3nnnn3CCc3ccccc3)CC2)cc1 (stereo not given)	IL1B secr inh -61, DT40 TDP1 no CPT inconclusive, DT40 TDP1 CPT inconclusive
CC(=O)c1cccc(NC(=O)N2C[C@H]3C[C@@H](C2)c2cccc(=O)n2C3)c1	none
Clc1cccc(-c2ccc(-c3nc4ccccn4c3NCc3ccccc3)cc2)c1	IL1B secr inh inconclusive, DT40 TDP1 no CPT 23.1µM, DT40 TDP1 CPT 16.4µM, uPA generation inconclusive, HT1080 IDH1KD tx inconclusive, HT1080-NT tox inconclusive
COc1ccc(N2C(=O)/C(=C/c3ccc(C)o3)C(=O)NC2=S)cc1	DT40 TDP1 no CPT inconclusive, DT40 TDP1 CPT 15µM
COC(=O)C1=C(c2cc3ccccc3s2)C[C@@H]2CC[C@H]1N2C(=O)N1CCCCC1	DT40 TDP1 no CPT 6.5µM, DT40 TDP1 CPT 2.9µM, uPA generation inconclusive, HT1080 IDH1KD tx 8.2µM, HT1080-NT tox inconclusive
C/C(=N\N1CCCCC1c1cccnc1)c1c(O)n(C2CCCCC2)c(=S)[nH]c1=O (stereo not given)	DT40 TDP1 no CPT inconclusive, DT40 TDP1 CPT inconclusive
COC(=O)C1=C(c2cccc(OCc3ccccc3)c2)C[C@@H]2CC[C@H]1N2C(=O)NCc1ccc([N+](=O)[O-])cc1	IL1B secr inh inconclusive, DT40 TDP1 no CPT 23.1µM, DT40 TDP1 CPT 18.4µM
O=C(COc1ccc(Br)cc1)N1CCN(Cc2c[nH]c3ccccc23)CC1	IL1B secr inh inconclusive, DT40 TDP1 no CPT 2.31µM, DT40 TDP1 CPT 1.3µM
CCC(=NCc1ccc(F)cc1)c1c(O)n(C)c(=O)n(C)c1=O	DT40 TDP1 no CPT 18µM, DT40 TDP1 CPT 23µM
Cc1ccc(NC(=O)c2cc(-c3cc(Cl)ccc3C)n[nH]2)cc1NS(C)(=O)=O	DT40 TDP1 no CPT inconclusive, DT40 TDP1 CPT 23.1µM, HT1080 IDH1KD tx inconclusive, HT1080-NT tox inconclusive (no result: uPA generation)
c1ccc2c(CN3CCCCC3)c[nH]c2c1	DT40 TDP1 no CPT inconclusive, DT40 TDP1 CPT 8.2µM, uPA generation inconclusive

Compound activity as filed in PubChem BioAssay.
